For ten compounds, outcome and AC50 results are on record in PubChem BioAssay (EPA / NIEHS).

Calls of active or inactive are those of the source. How the source made its calls: active means hit-call score of the fitted dose curve at least 0.9, where 1 is the maximum; inactive means score below 0.9.

Test [1] in a line: ATG_GLI_CIS: Attagene CIS-FACTORIAL HepG2 Assay for human Zinc Finger Protein GLI1 (AID 2282945). Conditions: HepG2, Attagene cis-factorial reporter mRNA, GLI element; actives raise or lower the signal. The method in brief:
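Bidirectional curve fits relative to DMSO, using reporter mRNA levels from RT-PCR plus capillary electrophoresis. Cells were HepG2 transiently carrying cis-regulated reporter constructs, harvested 24 h after dosing.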

Test [2] in a line: ATG_M_32_CIS: Attagene CIS-FACTORIAL HepG2 Assay for M32 Transcription Factor (Internal Marker) (AID 2282949).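 Further: background control marker of the multiplexed CIS panel rather than a real target.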 Conditions: HepG2 Attagene cis-factorial M32 reporter, mRNA; actives raise or lower the signal. A digest of the protocol: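 Using DMSO as baseline, bidirectional curve fits were applied to reporter mRNA signals. These came from transiently transfected HepG2 cells exposed for 24 h, with RNA analysed by RT-PCR, FAM primer extension, HpaI digestion and CE.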

The nature of test [3]: ATG_M_06_CIS: Attagene CIS-FACTORIAL HepG2 Assay for M06 Transcription Factor (Internal Marker) (AID 2282950). Conditions: HepG2 Attagene CIS-FACTORIAL M06 internal marker reporter; actives raise or lower the signal. The method in brief: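 Steps: transfect HepG2 with multiplexed cis-element reporter constructs; dose chemical 24 h; extract RNA with DNase treatment; reverse-transcribe, PCR-amplify, 6-FAM label, HpaI digest; separate fragments by capillary electrophoresis. Activity fitted both directions versus DMSO.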

Test [4] concerns the target Hypoxia-inducible factor 1-alpha (Homo sapiens) (UniProt Q16665). Kind of test: ATG_HIF1a_CIS: Attagene CIS-FACTORIAL HepG2 Assay for human Hypoxia Inducible Factor 1 (HIF1A) (AID 2282951). Conditions: HepG2 Attagene cis-factorial HIF1a reporter transcription; actives raise or lower the signal. The method in brief:
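HepG2, transient cis-reporter library, 24 h dosing. RNA → RT (oligo dT) → PCR → 6-FAM primer extension → HpaI → CE. Bidirectional curve fit vs DMSO.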

Test [5] concerns the target Hepatocyte nuclear factor 6 (Homo sapiens) (UniProt Q9UBC0). Put plainly: ATG_HNF6_CIS: Attagene CIS-FACTORIAL HepG2 Assay for human Hepatocyte Nuclear Factor 6 (HNF6) (AID 2282952). Conditions: HepG2 Attagene cis-factorial HNF6 reporter transcription; actives raise or lower the signal. A digest of the protocol: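 Using cis-element reporters in HepG2 liver cells, the assay tracks endogenous factor-driven transcription 24 h post-dosing. Signal comes from 6-FAM-labelled, HpaI-digested RT-PCR fragments, with gain or loss scored against DMSO.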

Test [6] in a line: ATG_MRE_CIS: Attagene CIS-FACTORIAL HepG2 Assay for human Metal Responsive Element (MRE) (AID 2282954). Conditions: HepG2 MRE cis-reporter transcription, Attagene multiplex; actives raise or lower the signal. A digest of the protocol:
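Multiplexed cis-reporter assay in human HepG2 liver cells, 24 h incubation with test chemical. Reporter transcripts measured by RT-PCR and capillary electrophoresis; values from bidirectional curve fitting versus DMSO.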

A short description of test [7]: ATG_PBREM_CIS: Attagene CIS-FACTORIAL HepG2 Assay for human Phenobarbital-responsive Enhancer Module (PBREM) (AID 2282955). Conditions: HepG2 PBREM cis-reporter, Attagene multiplexed transcription; actives raise or lower the signal. A digest of the protocol: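 HepG2, transient MRTU transfection, 24 h dosing; RNA → oligo(dT) RT → PCR → 6-FAM extension → HpaI → CE. Bidirectional fit vs DMSO.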

In test [8] the target is Paired box protein Pax-6 (Homo sapiens) (UniProt P26367). Kind of test: ATG_Pax6_CIS: Attagene CIS-FACTORIAL HepG2 Assay for human Paired Box 6 (PAX6) (AID 2282956). Conditions: HepG2 CIS-FACTORIAL PAX6 reporter transcription, RNA readout; actives raise or lower the signal. A digest of the protocol: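 Readout: reporter transcript fluorescence after RT-PCR and capillary electrophoresis. Cells: HepG2, transiently transfected with cis-regulated MRTUs. Exposure 24 h. Gain or loss of signal fitted bidirectionally relative to DMSO.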
Sequence of Paired box protein Pax-6 (Homo sapiens) (P26367 whole entry, looked up): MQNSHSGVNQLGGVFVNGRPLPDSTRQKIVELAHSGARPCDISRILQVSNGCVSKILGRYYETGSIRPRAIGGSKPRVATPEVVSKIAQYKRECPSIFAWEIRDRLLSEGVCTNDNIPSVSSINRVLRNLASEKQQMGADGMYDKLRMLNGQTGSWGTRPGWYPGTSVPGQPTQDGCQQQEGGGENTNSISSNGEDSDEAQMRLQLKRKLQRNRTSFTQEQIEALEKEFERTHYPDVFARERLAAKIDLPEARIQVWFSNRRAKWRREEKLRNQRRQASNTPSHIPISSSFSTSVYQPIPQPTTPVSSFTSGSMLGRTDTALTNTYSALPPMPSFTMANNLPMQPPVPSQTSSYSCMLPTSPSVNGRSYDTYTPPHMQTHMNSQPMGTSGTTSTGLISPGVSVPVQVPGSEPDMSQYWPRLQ

The nature of test [9]: ATG_PXRE_CIS: Attagene CIS-FACTORIAL HepG2 Assay for human Pregnane X Receptor Element (PXRE) (AID 2282957). Conditions: HepG2 Attagene CIS-FACTORIAL PXRE reporter, mRNA; actives raise or lower the signal. The method in brief: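 Using HepG2 transfected with multiple reporter transcription units, endogenous factor-driven transcription was scored as reporter mRNA after 24 h exposure.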

Test [10] in a line: ATG_RORE_CIS: Attagene CIS-FACTORIAL HepG2 Assay for human RAR-related Orphan Receptor Element (RORE) (AID 2282959). Conditions: HepG2 Attagene cis-factorial RORE reporter, mRNA; actives raise or lower the signal. A digest of the protocol:
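Multiplexed reporter assay measuring mRNA induction from a cis promoter element in transiently transfected HepG2 cells after 24 h treatment. Detection via RT-PCR and capillary electrophoresis fluorescence; DMSO serves as baseline.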

A short description of test [11]: ATG_Sox_CIS: Attagene CIS-FACTORIAL HepG2 Assay for human SRY-box transcription factor (SOX) (AID 2282960). Conditions: HepG2 Attagene cis-factorial SOX reporter, mRNA; actives raise or lower the signal. The method in brief: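 Cells were transfected with reporter constructs under cis-regulatory promoters, then exposed to chemicals for 24 h. Reporter transcripts were quantified by fluorescence after RT-PCR and capillary electrophoresis; activity was fitted in both directions against DMSO.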

The target of test [12] is Transcription factor Sp1 (Homo sapiens) (UniProt P08047). Put plainly: ATG_Sp1_CIS: Attagene CIS-FACTORIAL HepG2 Assay for human Specificity Protein 1 (Sp1) (AID 2282961). Conditions: HepG2 Sp1 cis-reporter transcription, actives raise or lower the signal. The method in brief:
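Measures mRNA induction of an Sp1-linked reporter in HepG2 cells 24 h post-dosing. Multiplexed reporters read by RT-PCR and capillary electrophoresis; DMSO serves as negative control and baseline.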

Test [13] can be described thus: ATG_SREBP_CIS: Attagene CIS-FACTORIAL HepG2 Assay for human Sterol Regulatory Element Binding (SREBP) (AID 2282962). Conditions: HepG2 Attagene cis-factorial SREBP reporter, mRNA; actives raise or lower the signal. A digest of the protocol: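 Readout: fluorescent reporter-transcript peaks resolved by capillary electrophoresis after RT-PCR. Cells were human HepG2 carrying transfected cis-promoter reporter constructs, dosed for 24 h. Gain or loss of signal was fitted against DMSO controls.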

The target in test [14] is Signal transducer and activator of transcription 3 (Homo sapiens) (UniProt P40763). Kind of test: ATG_STAT3_CIS: Attagene CIS-FACTORIAL HepG2 Assay for human Signal Transducer and Activator of Transcription 3 (STAT3) (AID 2282963). Conditions: HepG2, Attagene cis-factorial STAT3 reporter transcription; actives raise or lower the signal. The method in brief: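 Cis-factorial format: endogenous transcription factors in HepG2 drive transfected reporter units. After 24 h treatment, reporter RNA was reverse-transcribed, amplified, FAM-labelled and HpaI-digested before CE analysis; activity scored in both directions against DMSO.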
Sequence of Signal transducer and activator of transcription 3 (Homo sapiens) (P40763 whole entry, looked up): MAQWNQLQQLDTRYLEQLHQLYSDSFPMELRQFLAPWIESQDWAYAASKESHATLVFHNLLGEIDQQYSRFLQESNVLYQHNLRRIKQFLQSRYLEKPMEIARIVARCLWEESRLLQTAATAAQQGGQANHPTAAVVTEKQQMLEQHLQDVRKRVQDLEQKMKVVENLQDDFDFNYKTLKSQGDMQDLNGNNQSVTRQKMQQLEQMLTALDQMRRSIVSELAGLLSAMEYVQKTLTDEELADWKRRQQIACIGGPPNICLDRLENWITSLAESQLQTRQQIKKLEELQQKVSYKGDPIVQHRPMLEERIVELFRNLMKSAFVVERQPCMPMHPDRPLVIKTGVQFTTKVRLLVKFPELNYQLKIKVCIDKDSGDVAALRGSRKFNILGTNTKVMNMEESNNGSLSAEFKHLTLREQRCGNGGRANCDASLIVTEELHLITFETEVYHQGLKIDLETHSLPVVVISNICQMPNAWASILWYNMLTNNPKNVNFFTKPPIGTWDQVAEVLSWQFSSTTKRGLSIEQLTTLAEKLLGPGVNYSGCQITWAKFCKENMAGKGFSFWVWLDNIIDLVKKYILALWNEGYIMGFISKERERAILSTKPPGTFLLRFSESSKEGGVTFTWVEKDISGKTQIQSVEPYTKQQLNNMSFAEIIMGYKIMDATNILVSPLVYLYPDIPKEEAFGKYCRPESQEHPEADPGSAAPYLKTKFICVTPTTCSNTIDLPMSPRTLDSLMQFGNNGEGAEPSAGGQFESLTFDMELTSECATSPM

A short description of test [15]: ATG_TA_CIS: Attagene CIS-FACTORIAL HepG2 Assay for human TA Basal Promoter (AID 2282964). Conditions: HepG2 Attagene CIS-factorial TA basal promoter reporter; actives raise or lower the signal. The method in brief:
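Steps: transfect HepG2 with MRTUs; dose 24 h; isolate RNA, DNase-treat, reverse-transcribe; PCR and FAM-label reporter cDNA; digest with HpaI 2h at 37 C; run capillary electrophoresis. Activity fitted both directions against DMSO.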

Test [16] is described as follows: ATG_ISRE_CIS: Attagene CIS-FACTORIAL HepG2 Assay for human Interferon Regulatory Factor 1 (IRF1) binding to an Interferon-Stimulated Response Element (ISRE) (AID 2282948). Conditions: HepG2 ISRE cis-reporter (Attagene), mRNA transcription readout; actives raise or lower the signal. A digest of the protocol:
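Read-out: fluorescent RT-PCR products resolved by capillary electrophoresis, reporting endogenous transcription factor activity via ISRE-driven reporter mRNA in transfected HepG2 cells dosed for 24 h; gain or loss fitted relative to DMSO.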

Test [17] concerns the target Heat shock factor protein 1 (Homo sapiens) (UniProt Q00613). Put plainly: ATG_HSE_CIS: Attagene CIS-FACTORIAL HepG2 Assay for human Heat Shock Transcription Factor 1 (HSE) (AID 2282953). Conditions: HepG2 HSE cis-reporter, Attagene RNA transcription; actives raise or lower the signal. The method in brief: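 Cells were transfected with cis-element-driven reporter constructs, dosed for 24 h, then total RNA was reverse-transcribed and reporter cDNA amplified, FAM-labelled and digested with HpaI. Fragments were resolved by capillary electrophoresis; gain or loss was fitted against DMSO.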

The nature of test [18]: ATG_PPRE_CIS: Attagene CIS-FACTORIAL HepG2 Assay for human Peroxisome Proliferator-activated Response Element (PPRE) (AID 2282958). Conditions: HepG2 PPRE cis-element reporter, Attagene transcription factor profiling; actives raise or lower the signal. The method in brief: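 Transcript-level reporter induction in transfected HepG2 cells after 24 h chemical exposure, quantified by fluorescence from RT-PCR products separated by capillary electrophoresis.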

Sequence of Hypoxia-inducible factor 1-alpha (Homo sapiens) (Q16665 whole entry, looked up): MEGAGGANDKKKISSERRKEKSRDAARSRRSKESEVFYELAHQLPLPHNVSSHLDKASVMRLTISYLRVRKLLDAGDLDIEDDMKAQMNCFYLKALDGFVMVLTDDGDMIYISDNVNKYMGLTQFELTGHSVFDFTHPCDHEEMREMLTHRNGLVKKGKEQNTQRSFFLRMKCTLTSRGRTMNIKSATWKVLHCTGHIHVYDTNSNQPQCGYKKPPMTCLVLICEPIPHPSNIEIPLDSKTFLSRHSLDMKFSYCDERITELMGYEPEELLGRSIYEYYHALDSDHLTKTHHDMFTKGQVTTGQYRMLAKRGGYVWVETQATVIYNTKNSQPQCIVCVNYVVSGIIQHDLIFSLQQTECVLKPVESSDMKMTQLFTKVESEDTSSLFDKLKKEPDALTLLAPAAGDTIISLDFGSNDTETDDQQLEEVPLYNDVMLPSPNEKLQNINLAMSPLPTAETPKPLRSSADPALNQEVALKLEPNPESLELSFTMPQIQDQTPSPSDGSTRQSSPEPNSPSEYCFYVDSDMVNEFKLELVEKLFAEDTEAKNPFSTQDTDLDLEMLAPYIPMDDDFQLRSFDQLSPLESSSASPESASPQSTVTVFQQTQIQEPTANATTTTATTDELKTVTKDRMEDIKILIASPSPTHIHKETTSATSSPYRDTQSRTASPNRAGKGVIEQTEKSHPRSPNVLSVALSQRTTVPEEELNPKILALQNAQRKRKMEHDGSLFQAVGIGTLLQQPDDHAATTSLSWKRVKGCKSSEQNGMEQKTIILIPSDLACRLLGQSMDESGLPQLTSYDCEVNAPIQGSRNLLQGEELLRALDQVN
Sequence of Heat shock factor protein 1 (Homo sapiens) (Q00613 whole entry, looked up, the tested form may be a part): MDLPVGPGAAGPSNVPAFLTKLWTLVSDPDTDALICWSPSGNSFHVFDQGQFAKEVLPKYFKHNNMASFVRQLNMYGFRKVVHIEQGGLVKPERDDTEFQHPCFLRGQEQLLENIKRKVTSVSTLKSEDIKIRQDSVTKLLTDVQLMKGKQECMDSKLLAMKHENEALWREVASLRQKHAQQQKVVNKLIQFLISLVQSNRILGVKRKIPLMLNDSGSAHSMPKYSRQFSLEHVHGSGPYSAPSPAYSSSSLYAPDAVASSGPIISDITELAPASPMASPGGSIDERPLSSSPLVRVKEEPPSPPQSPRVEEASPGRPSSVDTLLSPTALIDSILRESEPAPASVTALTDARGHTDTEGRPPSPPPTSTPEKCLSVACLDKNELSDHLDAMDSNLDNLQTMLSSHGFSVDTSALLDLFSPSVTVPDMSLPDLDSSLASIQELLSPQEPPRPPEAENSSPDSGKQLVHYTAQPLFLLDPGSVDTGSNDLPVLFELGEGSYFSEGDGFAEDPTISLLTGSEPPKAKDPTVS
Sequence of Hepatocyte nuclear factor 6 (Homo sapiens) (Q9UBC0 whole entry, looked up, the tested form may be a part): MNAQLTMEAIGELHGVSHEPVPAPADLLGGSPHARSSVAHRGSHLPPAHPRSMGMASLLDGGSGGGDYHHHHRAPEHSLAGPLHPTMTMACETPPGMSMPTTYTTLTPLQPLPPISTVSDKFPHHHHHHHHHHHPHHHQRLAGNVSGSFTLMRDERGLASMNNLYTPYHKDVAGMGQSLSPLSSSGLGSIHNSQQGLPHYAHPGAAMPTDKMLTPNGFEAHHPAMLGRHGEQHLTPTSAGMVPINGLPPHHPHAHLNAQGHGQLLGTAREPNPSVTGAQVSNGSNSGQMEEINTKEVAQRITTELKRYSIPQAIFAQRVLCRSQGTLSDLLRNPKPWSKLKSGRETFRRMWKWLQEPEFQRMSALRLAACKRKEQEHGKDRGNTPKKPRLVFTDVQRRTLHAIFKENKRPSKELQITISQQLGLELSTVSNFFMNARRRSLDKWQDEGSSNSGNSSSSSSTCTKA
Sequence of Transcription factor Sp1 (Homo sapiens) (P08047 whole entry, looked up): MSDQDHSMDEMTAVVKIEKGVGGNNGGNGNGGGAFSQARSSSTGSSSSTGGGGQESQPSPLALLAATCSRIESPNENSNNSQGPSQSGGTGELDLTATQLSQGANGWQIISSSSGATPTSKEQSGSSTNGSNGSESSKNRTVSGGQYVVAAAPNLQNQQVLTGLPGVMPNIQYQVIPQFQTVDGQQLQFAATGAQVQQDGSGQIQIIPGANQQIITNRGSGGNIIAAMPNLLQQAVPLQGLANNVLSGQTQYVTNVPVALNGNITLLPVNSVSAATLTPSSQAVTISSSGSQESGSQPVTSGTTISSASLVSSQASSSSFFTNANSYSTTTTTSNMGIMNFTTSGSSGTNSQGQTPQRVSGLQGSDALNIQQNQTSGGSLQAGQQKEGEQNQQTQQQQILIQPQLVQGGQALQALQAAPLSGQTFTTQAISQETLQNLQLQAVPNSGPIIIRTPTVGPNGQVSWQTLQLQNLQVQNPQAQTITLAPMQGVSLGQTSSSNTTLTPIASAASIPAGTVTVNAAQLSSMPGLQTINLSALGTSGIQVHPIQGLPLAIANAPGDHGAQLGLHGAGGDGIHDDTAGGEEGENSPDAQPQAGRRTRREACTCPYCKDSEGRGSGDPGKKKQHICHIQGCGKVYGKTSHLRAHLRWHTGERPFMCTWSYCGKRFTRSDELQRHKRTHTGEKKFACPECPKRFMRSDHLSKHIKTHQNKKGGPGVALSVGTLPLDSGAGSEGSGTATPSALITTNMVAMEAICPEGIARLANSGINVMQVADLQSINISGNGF

On to `COC(=O)c1ccc(C(=O)OC)cc1`, for which the outcome in test [1], in test [2], in [3], in [4], in test [5] and in test [6] was inactive. The outcome in [7], in [8], in test [9], in test [10], in test [11] and in test [12] was inactive. Further, the compound was called inactive in test [13], in test [14] and in test [15].
What is called AC50 is the concentration giving half of the maximal activity seen. On to `COC(=O)C(C)Oc1ccc(Oc2ncc(C(F)(F)F)cc2Cl)cc1` (stereo not drawn), for which the outcome in [1], in [16], in [2], in test [3], in [5] and in test [17] was inactive. In addition, the compound was called inactive in [11], in test [12], in test [13], in test [14] and in [15]. Besides, the AC50 in [6] was 100 µM (active); in test [7], 77.7 µM (active); in [9], 14.1 µM (active); in test [18] it was 34.3 µM (active); in [10], 64.6 µM (active).
`Cc1cc(N)n(-c2ccccc2)n1`: the compound was called inactive in test [1], in test [2], in test [3], in test [5], in test [17] and in test [6]. Also, the result in [7], in test [8], in test [10], in [11], in [12] and in test [13] was inactive. In addition, the outcome in [14] and in test [15] was inactive. Further, the AC50 in [9] was 39.5 µM (active).
As for `CCCCCC1C(=O)CCC1CC(=O)OC` (stereo not drawn), the result in test [1], in [16], in [2], in test [3], in test [5] and in test [6] was inactive. The call in test [8], in test [9], in [18], in [11], in test [12] and in test [13] was inactive. The outcome in test [14] and in [15] was inactive.
As for `O=C(O)c1ccco1`, the result in [1], in test [2], in test [3], in test [4], in [5] and in test [17] was inactive. Further, the compound was classed as inactive in test [6], in test [9], in test [11], in test [12], in test [13] and in [14]. Also, the result in test [15] was inactive.
For `C=C(C)CCCC(C)CCO` (stereo not drawn), the outcome in test [1], in test [16], in test [2], in [3], in [4] and in test [17] was inactive. Also, the compound was called inactive in [6], in test [10], in [11], in test [12] and in test [15]. In addition, the AC50 in test [9] was 6.72 µM (active).
As for `CCCCCCCOC(C)=O`, the call in test [1], in test [16], in [2], in [3], in [5] and in test [17] was inactive. Further, the compound was classed as inactive in [6], in test [8], in test [18], in [10], in test [11] and in test [12]. Also, the compound was classed as inactive in test [14] and in test [15]. Also, in test [9], the concentration at half-maximal activity (AC50) was 31 µM (active).
As for `CC(CO)c1ccccc1` (stereo not drawn), the result in test [1], in test [2], in test [3], in test [4], in test [17] and in test [6] was inactive. Also, the outcome in test [7], in [8], in test [9], in test [10], in [11] and in test [12] was inactive. Moreover, the outcome in test [13], in test [14] and in [15] was inactive.
In the case of `C[N+](C)(C)CCO`, the call in test [1], in test [2], in test [3], in test [5], in test [6] and in test [7] was inactive. Besides, the result in test [8], in test [9], in test [18], in test [10], in [11] and in test [12] was inactive. The outcome in [13], in [14] and in [15] was inactive.
With `CC(=O)OCC=C(C)CCC=C(C)CCC=C(C)C`, the AC50 in [1] is 164 µM (active); in [16], 147 µM (active); in test [17], 72.3 µM (active); in test [6] it was 100 µM (active); in [9] it was 9.61 µM (active); in test [10] it was 164 µM (active). The AC50 in test [11] was 162 µM (active); in [15], 100 µM (active). For the same compound, the result in [2], in test [3], in test [5], in test [18] and in [12] was inactive.
